From PubChem BioAssay (NCATS)
Records with an inconclusive call do not appear. Entries that show only a call come without a potency. A number with no mark means an inactive call. Activity calls are given as the source filed them. Calls follow the shape of the dose curve; as a rule, active = well fitted cell-killing curve with a large enough effect; inconclusive = small, poorly fitted or top-dose-only effect; inactive = flat fitted curve, though single readings scatter.

Test: Cellular viability qHTS for adrenocortical cancer (ACC) cell line SW-13 (AID 1963989);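 also: cells grown in serum-free medium with ITS supplement; nearly all actives have a fitted effect of over 65% in size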
Details: SW-13 ACC cells viability, CellTiter-Glo, 48 h; activity (max response): stronger effect = lower value
How it was run: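 Viability was read as CellTiter-Glo luminescence after 48 h compound treatment (up to 46 uM final) of SW-13 cells grown serum-free; titration curves were fit with a four-parameter logistic model to give IC50 and efficacy.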

Q: Which activity (max response) does the source give for `CCCCc1nc(Cl)c(CO)n1Cc1ccc(-c2ccccc2-c2nn[nH]n2)cc1` here?
A: 12.4%

Q: For `CO[C@@]1(NC(=O)CSCC#N)C(=O)N2C(C(=O)O)=C(CSc3nnnn3C)CS[C@@H]21`, which activity (max response) is on record?
A: 9.84%

Q: For `COC(=O)C1=C(C)NC(C)=C(C(=O)OCCc2ccc(N3CCN(C(c4ccccc4)c4ccccc4)CC3)cc2)C1c1cccc([N+](=O)[O-])c1` (configuration not stated), which activity (max response) is on record?
A: 7.28%

Q: For `CC(C)NC(=O)N1CC[C@H](N=C2Nc3cc(F)ccc3N(CC(F)F)c3ccc(Cl)cc32)C1`, which activity (max response) is on record?
A: -16%

Q: With `Cc1cccc(Nc2ccccc2C(=O)O)c1C` as the compound, how does the activity (max response) read?
A: 8.3%

Q: Which activity (max response) does the source give for `O=c1c(-c2ccc(O)cc2)coc2cc(O[C@@H]3O[C@H](CO)[C@@H](O)[C@H](O)[C@H]3O)ccc12` here?
A: -7.43%

Q: With `O=C(O)Cn1c(=O)n(Cc2ccc(Br)cc2F)c(=O)c2ccc(Cl)cc21` as the compound, how does the activity (max response) read?
A: 14.5%

Q: For `OC(CCN1CCCCC1)(c1ccccc1)c1ccccc1`, which activity (max response) is on record?
A: 3.2%

Q: With `N#C[C@@H]1C[C@@H]2C[C@@H]2N1C(=O)[C@@H](N)C12CC3CC(CC(O)(C3)C1)C2` as the compound, how does the activity (max response) read?
A: 7.26%

Q: With `COc1cc(NS(=O)(=O)c2ccc(N)cc2)nc(C)n1` as the compound, how does the activity (max response) read?
A: 1.38%

Q: With `N#Cc1ccc(N(Cc2ccc(Br)cc2)n2cnnc2)cc1` as the compound, how does the activity (max response) read?
A: -0.886%

Q: For `CC1Oc2cc(cnc2N)-c2c(nn(C)c2C#N)CN(C)C(=O)c2ccc(F)cc21` (configuration not stated), which activity (max response) is on record?
A: -20%

Test: Cellular viability qHTS for adrenocortical cancer (ACC) cell line NCI-H295R (AID 1963990); also: nearly all actives have a fitted effect of over 60% in size; also: potency is read from the fitted curve at half-maximal effect
Details: CellTiter-Glo ATP luminescence, 48 h; series mostly up to 46.1 µM
How it was run: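 CellTiter-Glo ATP luminescence, read 48 h after compound addition, measured viability of NCI-H295R adrenocortical cells grown serum-free with ITS. Final concentrations spanned up to 46 uM. Data normalized to DMSO and doxorubicin, fitted for IC50 and maximal response.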

Q: Which Potency does the source give for `O=C1[C@@H]2[C@H]3CC[C@H](C3)[C@@H]2C(=O)N1CCCCN1CCN(c2ncccn2)CC1` here?
A: inactive

Q: For `CCCCc1nc(Cl)c(CO)n1Cc1ccc(-c2ccccc2-c2nn[nH]n2)cc1`, which Potency is on record?
A: inactive

Q: For `CC(C)Cc1ccc(C(C)C(=O)OCc2ccccn2)cc1` (configuration not stated), which Potency is on record?
A: inactive

Q: For `CCC(C(=O)OCCN1CCOC(c2ccccc2)C1C)c1ccccc1` (configuration not stated), which Potency is on record?
A: inactive

Q: With `CC[C@H]1OC(=O)[C@H](C)C(=O)[C@H](C)[C@@H](O[C@H]2O[C@H](C)C[C@H](N(C)C)[C@H]2O)[C@](C)(OC)C[C@@H](C)C(=O)[C@H](C)[C@H]2N(CCCCn3cnc(-c4cccnc4)c3)C(=O)O[C@]12C` as the compound, how does the Potency read?
A: inactive

Q: With `CO[C@@]1(NC(=O)CSCC#N)C(=O)N2C(C(=O)O)=C(CSc3nnnn3C)CS[C@@H]21` as the compound, how does the Potency read?
A: inactive

Q: With `C[C@@H]1O[C@@H](O[C@@H]2\C=C/C=C\C=C/C=C\C[C@H](C)OC(=O)/C=C\[C@H]3O[C@@H]3C[C@H](O)C[C@]3(O)C[C@@H](O)[C@@H](C(=O)O)[C@H](C2)O3)[C@H](O)[C@H](N)[C@@H]1O` as the compound, how does the Potency read?
A: inactive

Q: With `COC(=O)C1=C(C)NC(C)=C(C(=O)OCCc2ccc(N3CCN(C(c4ccccc4)c4ccccc4)CC3)cc2)C1c1cccc([N+](=O)[O-])c1` (configuration not stated) as the compound, how does the Potency read?
A: inactive

Q: For `N=C1S/C(=C\c2ccc(-c3ccc4c(c3)C(=O)NC4=O)o2)C(=O)N1c1ccc(Br)cc1`, which Potency is on record?
A: inactive

Q: For `CC(C)NC(=O)N1CC[C@H](N=C2Nc3cc(F)ccc3N(CC(F)F)c3ccc(Cl)cc32)C1`, which Potency is on record?
A: inactive

Q: Which Potency does the source give for `Cc1cccc(Nc2ccccc2C(=O)O)c1C` here?
A: inactive

Q: For `O=C(NN1CCCC1)NS(=O)(=O)c1ccc(Cl)cc1`, which Potency is on record?
A: inactive

Q: Which Potency does the source give for `O=c1c(-c2ccc(O)cc2)coc2cc(O[C@@H]3O[C@H](CO)[C@@H](O)[C@H](O)[C@H]3O)ccc12` here?
A: inactive

Q: Which Potency does the source give for `O=C1c2ccccc2CCc2ccccc21` here?
A: inactive

Q: For `CC(=O)Oc1ccc(C2(c3ccc(OC(C)=O)cc3)C(=O)Nc3ccccc32)cc1`, which Potency is on record?
A: inactive

Q: With `C=C1CCC[C@]2(C)C=C3OC(=O)C(C)=C3C[C@@H]12` as the compound, how does the Potency read?
A: inactive

Q: With `O=C(O)Cn1c(=O)n(Cc2ccc(Br)cc2F)c(=O)c2ccc(Cl)cc21` as the compound, how does the Potency read?
A: inactive

Q: With `O=C(CCCCCCCCC#CI)Oc1ccccc1` as the compound, how does the Potency read?
A: 13 µM (active)

Q: Which Potency does the source give for `CCOCOC[C@H](C[C@H](C)C(=O)NO)NC(=O)c1ccc(Oc2ccccc2)cc1` here?
A: inactive

Q: With `CC[N+]1(CC)CCC(=C(c2ccccc2)c2ccccc2)C1C` (configuration not stated) as the compound, how does the Potency read?
A: inactive

Q: For `OC(CCCN1CCCCC1)(c1ccccc1)c1ccccc1`, which Potency is on record?
A: inactive

Q: Which Potency does the source give for `OC(CCN1CCCCC1)(c1ccccc1)c1ccccc1` here?
A: inactive

Q: Which Potency does the source give for `CCN(CC)CCOc1ccc(C(O)(Cc2ccc(Cl)cc2)c2ccc(C)cc2)cc1` (configuration not stated) here?
A: 16.4 µM (active)

Q: With `COc1cccc(-c2cc(F)ccc2C2Cc3nc(N)nc(C)c3C(=O)N2)n1` (configuration not stated) as the compound, how does the Potency read?
A: 0.0501 µM (active)

Q: Which Potency does the source give for `O=C1CC[C@H](C(=O)N2CCCCC2)N1` here?
A: inactive

Q: With `Nc1ncc(C(=O)NC2CN(C(=O)C3CC3)C2)c2ccc(-c3cccc(F)c3)nc12` as the compound, how does the Potency read?
A: inactive

Q: With `NS(=O)(=O)c1cc(C(=O)NN2C[C@H]3[C@H]4CCC(C4)[C@H]3C2)ccc1Cl` as the compound, how does the Potency read?
A: inactive

Q: For `N[C@@H](Cc1cc(I)c(O)c(I)c1)C(=O)O`, which Potency is on record?
A: inactive

Q: Which Potency does the source give for `CO/N=C1\CN(c2nc3c(cc2F)c(=O)c(C(=O)O)cn3C2CC2)CC1CN` (configuration not stated) here?
A: inactive

Q: With `CCN(CC)CCOCCOC(=O)C1(c2ccccc2)CCCC1` as the compound, how does the Potency read?
A: inactive

Q: With `Cc1nc2ccccn2c(=O)c1CCN1CCC(C(=O)c2ccc(F)cc2)CC1` as the compound, how does the Potency read?
A: inactive

Q: Which Potency does the source give for `CCCCC(=O)OCC(=O)[C@H]1[C@H](C)C[C@H]2[C@@H]3C[C@H](F)C4=CC(=O)C=C[C@]4(C)[C@@]3(F)[C@@H](O)C[C@@]21C` here?
A: inactive

Q: With `N#C[C@@H]1C[C@@H]2C[C@@H]2N1C(=O)[C@@H](N)C12CC3CC(CC(O)(C3)C1)C2` as the compound, how does the Potency read?
A: inactive

Q: Which Potency does the source give for `CCCCC1C(=O)N(c2ccccc2)N(c2ccc(O)cc2)C1=O` (configuration not stated) here?
A: 5.17 µM (active)

Q: Which Potency does the source give for `Cc1nc([C@](C)(O)CO)sc1-c1cnc(N)c(O[C@H](C)c2cc(F)ccc2-n2nccn2)c1` here?
A: 2.82 µM (active)

Q: Which Potency does the source give for `COc1cc(NS(=O)(=O)c2ccc(N)cc2)nc(C)n1` here?
A: inactive

Q: Which Potency does the source give for `COc1ncc(Nc2ncc(C(C)N3CCN(S(C)(=O)=O)CC3)cc2-c2nc(C)nc(N)n2)cc1F` (configuration not stated) here?
A: inactive

Q: With `N#Cc1ccc(N(Cc2ccc(Br)cc2)n2cnnc2)cc1` as the compound, how does the Potency read?
A: inactive

Q: Which Potency does the source give for `CC1Oc2cc(cnc2N)-c2c(nn(C)c2C#N)CN(C)C(=O)c2ccc(F)cc21` (configuration not stated) here?
A: 20 µM (active)

Q: With `N[C@H](Cc1c[nH]c2ccccc12)C(=O)O` as the compound, how does the Potency read?
A: inactive
